TGFb SMAD3 inh = qHTS for Inhibitors of TGF-b | AID 588855, 2011 | 410,000 compounds, 1.2% hits | Potency, µM (top dose mostly 46.1 µM), for the others: top-dose activity, negative = inhibition, actives largely listed as inhibitors | HepG2 CAGA-GFP TGF-b/SMAD3 reporter, GFP fluorescence, 18 h; TGF-beta stimulated, 500 pg/mL final; further: on the % scale 0 is the no-effect control and ±100 the full control effect; nearly all actives have a fitted effect of over 65% in size
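Read-out: total well GFP (ex488/em500-530) summed from mean per-cell fluorescence. Cells: HEPG2 CAGA-GFP, 1% FBS DMEM, 18 h at 37 degrees C with 500 pg/mL final TGF-beta. Unstimulated wells served as the full-inhibition control; stimulated DMSO wells = 0%.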
ATXN2 expr inh = Primary qHTS for Inhibitors of ATXN expression; AID 1745845, 2022; HEK-293 ATXN2-luciferase reporter, luminescence, 24 h; Potency, µM (highest dose often 57 µM), for the others: top-dose activity change, negative = inhibition, most hits filed as inhibitors; 360,000 compounds, 0.72% hits; further: on the % scale 0 is the no-effect control and ±100 the full control effect; nearly all actives have a fitted effect of over 55% in size
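ATXN2-luciferase reporter cells (luciferase flanked by upstream and downstream ATXN2 gene portions) were treated 24 h at 37 °C with compounds at up to 57 uM. SteadyGlo luminescence gave expression; GF-AFC fluorescence gave viability.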
HepG2 tox = qHTS for Inhibitors of TGF-b: Cytotox Counterscreen; HepG2 CAGA-GFP viability, ATP luminescence, 18 h; AID 588856, 2011; 410,000 compounds, 0.76% hits; Potency, µM (top dose mostly 46.1 µM), for inactives: at the highest dose activity change, negative = cytotoxicity, hits mostly cytotoxic
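CellTiter-Glo luminescence gave cytotoxicity after 18 hours at 37 degrees C. The cells were HepG2 CAGA-GFP in 1% FBS DMEM, stimulated with 500 pg/mL TGF-beta after compound addition. %Activity was normalised to no-cell wells (complete cell-killing) and DMSO (no toxicity), and curves were fitted and classified.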
TDP1 cell noCPT = qHTS for Inhibitors of human tyrosyl-DNA phosphodiesterase 1 (TDP1): qHTS in cells in absence of CPT. 420,000 compounds, 15% hits. DT40 Tdp1-/- hTDP1 cells, no CPT, ATP luminescence, 48 h. Potency, µM (highest dose often 46.2 µM), inactives show at the highest dose activity change, negative = growth inhibition, hits mostly inhibitors. AID 686978, 2013; further: on the % scale 0 is the no-effect control and ±100 the full control effect; nearly all actives have a fitted effect of over 55% in size
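Luminescent ATP content (CellTiter-Glo) served as the growth readout. Knockout chicken DT40 cells expressing human TDP1 were exposed to compounds without camptothecin for a minimum 48 hr at 37 °C.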
S2 tox = Viability Counterscreen for Primary qHTS for Inhibitors of ATXN expression; S2 cells (HEK-293 line with an ATXN2-luciferase reporter) viability, CellTiter-Fluor protease fluorescence, 24 h; 400,000 compounds, 0.49% hits; AID 651635, 2014; Potency, µM (top dose mostly 56.7 µM), usual class: cytotoxic; further: nearly all actives have a fitted effect of over 40% in size
TDP1 cell CPT = qHTS for Inhibitors of human tyrosyl-DNA phosphodiesterase 1 (TDP1): qHTS in cells in presence of CPT; chicken DT40 Tdp1-/-;hTDP1 cells + 20 nM CPT, ATP luminescence, 48 h; 420,000 compounds, 12% hits; Potency, µM (series often up to 46.2 µM), for inactives: top-dose activity change, negative = growth inhibition, actives largely listed as inhibitors; further: on the % scale 0 is the no-effect control and ±100 the full control effect; nearly all actives have a fitted effect of over 55% in size
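Cell growth measured by CellTiter-Glo luminescence after a minimum 48 h, 37 C compound exposure with 20 nM CPT in Tdp1-knockout DT40 cells stably expressing hTDP1, seeded 400/well; qHTS titration format.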
* = called active by the depositor; i = inactive; ? = inconclusive; . = not tested or not shown. This is a sample that favours compounds with a hit; in the whole collection about 17% have one here. The call rests on the fitted dose curve; in most records, active means well fitted curve in the direction sought with a large enough effect; inconclusive means small, poorly fitted or top-dose-only effect, or another doubt; inactive means no such curve, though single readings can be large; an effect the other way counts as inactive or inconclusive. Potency means the concentration at half of the fitted maximal effect.

SMILES | TGFb SMAD3 inh | ATXN2 expr inh | HepG2 tox | TDP1 cell noCPT | S2 tox | TDP1 cell CPT
O=C(CNC(=O)c1ccco1)OCC(=O)c1cccc2ccccc12 | ? | 6.4% | -5.4% | ? | i | 16.4µM*
CCNC(=O)CC1C(=O)N(c2ccc(C)cc2)C(=O)N1CCc1sccc1C (stereo unspecified) | -13.8% | -26.1% | -21.0% | -5.6% | i | -4.5%
CCN(CC)C(=O)c1ccc2nc(-c3ccccc3)c(-c3ccccc3)nc2c1 | -27.0% | -15.1% | -57.7% | 20.6µM* | i | ?
O=C(NC1CCCCC1)C(c1ccccc1)N(Cc1ccco1)C(=O)Cn1cnc2ccccc21 (stereo unspecified) | ? | -1.0% | -13.6% | 23.1µM* | i | 23.1µM*
COc1ccc(C(=O)Nc2cccc(-c3ccc4nncn4n3)c2)cc1 | 5.0% | -2.7% | 0.7% | 14.6µM* | i | 14.6µM*
Cc1ccc(S(=O)(=O)Nc2ccc(NC(=O)Nc3cccc(C(F)(F)F)c3)cc2)cc1 | 15.8µM* | ? | 17.8µM* | ? | ? | 18.4µM*
O=C(CSc1oc(-c2ccco2)nc1S(=O)(=O)c1ccc(Cl)cc1)Nc1ccc(F)cc1 | -16.4% | -9.1% | -26.2% | -6.4% | i | -28.5%
Cc1cc(C)c2c(n1)nn1c(C)c(CCC(=O)Nc3cccc(C)c3C)c(C)nc21 | -3.1% | -2.0% | -1.4% | 7.31µM* | i | 7.31µM*
COc1ccc(NC(=O)Cn2c(=O)n(-c3ccc(OC)cc3)c(=O)c3ccc(C(=O)NCc4ccc(C)cc4)cc32)cc1 | -6.6% | 1.2% | 9.9% | -1.8% | i | ?
CCN(CC(=O)Nc1c(F)cccc1F)C(=O)CCSc1ccc(C)cc1 | -37.3% | -3.4% | -5.1% | -13.6% | i | -11.7%
COc1ccc(CN2CCN(C(=O)CC(C)C)CC2)cc1Br | 4.9% | -5.9% | 0.7% | ? | i | -2.1%
CN1CCN(c2ccc(-c3cccc(NC(=O)COc4ccccc4)c3)nn2)CC1 | 0.0% | 3.0% | -0.1% | 20.6µM* | i | ?
COC(=O)[C@@H]1C[C@H]2CC[C@H](O)C[C@H]2N1Cc1ccc(-c2ccccc2)cc1 | -1.9% | -10.4% | -77.6% | ? | i | -13.5%
O=C(NCC1CCCO1)C(c1ccncc1)N(Cc1ccc(F)cc1)C(=O)CN1C(=O)c2ccccc2S1(=O)=O (stereo unspecified) | 0.0% | -10.2% | -26.8% | ? | i | 3.4%
CCOc1cc2c(cc1/C=C/c1noc(C)c1[N+](=O)[O-])OC(C)C2 (stereo unspecified) | 1.0% | 8.1% | -6.9% | -0.1% | i | -27.9%
CCOC(=O)c1ccc2nc(NC(=O)c3cccs3)sc2c1 | 14.8% | 41.0% | -36.7% | ? | i | -29.3%
Cc1ccc2c(c1)c(N=O)c(O)n2Cc1ccc(Cl)cc1 | -19.0% | -2.3% | -52.8% | -16.2% | i | -20.5%
COC(=O)Cc1ccc(NC(=S)NCCO)cc1 | -2.1% | 0.7% | 35.0% | -2.5% | i | 2.8%
COc1ccccc1N(C)S(=O)(=O)c1ccc(C(=O)N2CCC2)cc1 | -7.3% | 7.2% | -1.4% | ? | i | ?
Cc1c(CC(=O)O)c(=O)oc2c(C)c3occ(-c4ccc(Br)cc4)c3cc12 | 25.8% | 1.3% | -27.6% | 16.4µM* | ? | -8.3%
COC(=O)c1cc2c(ccn2-c2ccc(F)cc2)n1Cc1ccc(OC)cc1 | -10.8% | 18.9% | -1.1% | -3.8% | i | 1.9%
O=C(NNC(=O)C1CC1)c1ccc(F)cc1F | 10.1% | 2.4% | -11.4% | -10.8% | i | 12.8%
COc1ccc(/C=C2\CC/C(=C\c3ccc(OC)cc3OC)C2=O)c(OC)c1 | 12.6% | . | -11.2% | ? | ? | ?
Cc1cccc(Nc2nnc(SCC(=O)Nc3cccc(S(=O)(=O)N4CCCCC4)c3)s2)c1 | ? | 27.1% | 9.4% | 23.1µM* | i | 23.1µM*
O=C(COC(=O)c1nc(Cl)ccc1Cl)NC(=O)c1ccccc1 | -0.6% | 0.2% | -9.7% | -9.5% | i | -28.1%
SMILES | TGFb SMAD3 inh | ATXN2 expr inh | HepG2 tox | TDP1 cell noCPT | S2 tox | TDP1 cell CPT
CCOc1ccccc1-c1noc(CCCC(=O)Nc2cccc(C(F)(F)F)c2)n1 | ? | 0.0% | -35.3% | 18.4µM* | ? | 18.4µM*
Cc1ccc(S(=O)(=O)C2CCN(c3nc(-c4cccs4)nc4ccccc34)CC2)cc1 | . | . | . | ? | . | 11.2µM*
Cc1ccc(S(=O)(=O)N(C)CC(=O)Nc2ccccc2)cc1 | -17.5% | 0.0% | -1.9% | -20.8% | i | -13.4%
COCCNC(=O)/C(C#N)=C/c1c(N2CCCCCC2)nc2ccccn2c1=O | 4.1% | 2.1% | -20.0% | ? | i | -10.9%
C/C=C(/C)C(=O)O[C@@H]1[C@H](OC(C)=O)c2c(ccc3ccc(=O)oc23)OC1(C)C | ? | -19.9% | 3.4% | 16.4µM* | i | ?
CCOC(=O)c1ccc(N2CCN(c3ccccc3F)CC2)c(NC(=O)Nc2cccc(OC)c2)c1 | -13.6% | -7.3% | -13.1% | 5.8µM* | i | 13µM*
O=C(COc1ccccc1C(=O)Nc1ccccc1)Nc1ccccc1-c1ccccc1 | ? | . | -5.6% | ? | . | 12.6µM*
COC(=O)c1c(NC(=O)CCS(=O)(=O)c2ccccc2)sc2c1CCN(C)C2 | ? | 0.4% | 24.7% | 3.66µM* | i | 5.8µM*
O=C(NCCCN1CCCCCC1)c1ccc2c(Cl)c3c(nc2c1)CCCC3 | ? | -4.1% | -46.8% | -75.0% | ? | -89.6%
COc1cccc(/C=C/c2nc3ccccc3nc2/C=C/c2cccc(OC)c2OC)c1OC | 25.0% | . | -18.5% | 2.82µM* | . | 8.91µM*
COc1ccccc1NS(=O)(=O)c1cccc(NC(=O)Nc2cccc(Cl)c2)c1 | ? | 0.0% | 14.1µM* | 20.6µM* | . | 20.6µM*
CC1CCN(S(=O)(=O)CCNC(=O)c2ccc3c(c2)OCO3)CC1 | -4.4% | -14.9% | 4.3% | 6.8% | i | 12.9%
COc1ccc(CNC(=O)CCS(=O)(=O)c2cc(Br)cc3c2N(C(C)=O)C(C)C3)cc1 (stereo unspecified) | 15.3% | -0.3% | -7.5% | ? | i | -27.1%

Bioassay records: PubChem BioAssay, National Center for Advancing Translational Sciences (NCATS)
